Measurements published in PubChem BioAssay (NCI).
This is part of a sample that, as a whole, favours compounds with a hit. Of some 79,000 tested, about 15% had one in any assay. Calls of active or inactive are those of the source. Rule as the data show it: active = growth inhibition above about 70%; inactive = the rest.

What was measured:
[1] = NCI Yeast Anticancer Drug Screen. Data for the rad52 strain (AID 147);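 also: 0% = growth of vehicle-treated control cultures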; conditions: S. cerevisiae rad52 mutant growth inhibition, active compounds read high
How it was run: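 The repair-mutant yeast strain was incubated with compounds, then growth was read and inhibition derived relative to vehicle.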

[2] = NCI Yeast Anticancer Drug Screen. Data for the wt1 strain (AID 149);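 also: 0% = growth of vehicle-treated wt1 cultures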; conditions: S. cerevisiae wt1 strain (SPY 50644) growth inhibition, active compounds read high
How it was run: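 Using yeast strain wt1, compound-induced growth inhibition was determined against vehicle-treated cultures.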

[3] = NCI Yeast Anticancer Drug Screen. Data for the rad50EPP+ strain (AID 151);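 also: 0% = growth of vehicle-treated control cultures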; conditions: S. cerevisiae rad50 mutant strain, active compounds read high
How it was run: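 Vehicle-normalised growth inhibition; rad50EPP+ yeast strain, altered in DNA damage repair, compound-treated.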

[4] = NCI Yeast Anticancer Drug Screen. Data for the mgt1 strain (AID 153); conditions: S. cerevisiae mgt1 mutant growth inhibition, active compounds read high
How it was run: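 Vehicle-normalized growth inhibition is determined in mgt1 yeast, a strain selected for a defined alteration in DNA repair or cell cycle control.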

[5] = NCI Yeast Anticancer Drug Screen. Data for the rad50 strain (AID 155);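 also: 0% = growth of vehicle-only cultures of the same strain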; conditions: S. cerevisiae rad50 strain growth inhibition, active compounds read high
How it was run: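 Relative growth inhibition (compound vs vehicle) was measured in yeast with a defined repair-gene alteration.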

[6] = NCI Yeast Anticancer Drug Screen. Data for the mec2-1 strain (AID 157); conditions: S. cerevisiae mec2-1 strain, active compounds read high
How it was run: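 Mutant yeast (mec2-1) grown with compound; growth inhibition relative to vehicle control reported.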

[7] = NCI Yeast Anticancer Drug Screen. Data for the rad14 strain (AID 159);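 also: 0% = growth of vehicle-treated control cultures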; conditions: S. cerevisiae rad14 strain growth inhibition, active compounds read high
How it was run: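 Screen for anticancer potential: a yeast strain altered in DNA damage repair is grown with compound, and reduced growth is quantified against vehicle controls.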

[8] = NCI Yeast Anticancer Drug Screen. Data for the sgs1 mgt1 strain (AID 161);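 also: 0% = growth of cultures given vehicle only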; conditions: S. cerevisiae sgs1 mgt1 strain, active compounds read high
How it was run: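 This yeast growth screen uses a strain with defined DNA-repair lesions; compound-treated growth is compared with vehicle-treated growth.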

[9] = NCI Yeast Anticancer Drug Screen. Data for the CLN2oe strain (AID 163);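 also: 0% = growth of vehicle-only control cultures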; conditions: S. cerevisiae CLN2oe strain, active compounds read high
How it was run: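 Compounds are applied to yeast harbouring a defined cell-cycle control change; reduced growth compared with vehicle-treated controls gives the value.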

[10] = NCI Yeast Anticancer Drug Screen. Data for the cln2 rad14 strain (AID 165);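 also: 0% = growth equal to vehicle treated cultures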; conditions: S. cerevisiae cln2 rad14 strain, active compounds read high
How it was run: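 Readout is yeast growth inhibition versus vehicle-treated controls, using a strain with cln2 and rad14 alterations exposed to compound.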

[11] = NCI Yeast Anticancer Drug Screen. Data for the wt2 strain (AID 169);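 also: 0% = growth of vehicle-treated yeast cultures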; conditions: S. cerevisiae wt2 strain growth inhibition, active compounds read high
How it was run: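 Against vehicle-treated controls, the growth of yeast exposed to each compound was compared, and the inhibition was recorded.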

[12] = NCI Yeast Anticancer Drug Screen. Data for the mlh1 strain (AID 171);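 also: 0% = growth of vehicle-treated control cultures of the same strain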; conditions: S. cerevisiae mlh1 strain growth inhibition, active compounds read high
How it was run: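 Measured: yeast growth. Reference: vehicle-treated controls. Organism: strain with a defined alteration affecting DNA damage repair or cell cycle control, treated with compound.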

[13] = NCI Yeast Anticancer Drug Screen. Data for the sgs1 strain (AID 173);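 also: 0% = growth of vehicle-only control cultures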; conditions: S. cerevisiae sgs1 mutant, active compounds read high
How it was run: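 Each compound was added to cultures of the altered yeast strain. Growth was recorded, and inhibition was derived by comparison with vehicle controls.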

[14] = NCI Yeast Anticancer Drug Screen. Data for the mlh1 rad18 strain (AID 175); conditions: S. cerevisiae mlh1 rad18 strain growth inhibition, active compounds read high
How it was run: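 Genetically defined yeast (DNA repair-deficient) exposed to compounds; growth inhibition determined relative to vehicle.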

[15] = NCI Yeast Anticancer Drug Screen. Data for the rad18 strain (AID 177); conditions: S. cerevisiae rad18 mutant growth inhibition, active compounds read high
How it was run: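 Vehicle-treated cultures served as the baseline for scoring compound-induced growth inhibition in DNA-repair-mutant yeast.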

[16] = NCI Yeast Anticancer Drug Screen. Data for the bub3 strain (AID 167); conditions: S. cerevisiae bub3 mutant strain, active compounds read high
How it was run: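 Screening used yeast with an engineered genetic alteration affecting cell cycle control. Compound-exposed cultures were compared with vehicle cultures, and reduced growth was taken as inhibition.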

[17] = at 5.0 µM (retest, dose inferred, filed as 0.5)
[18] = at 50.0 µM (retest, dose inferred, filed as 5.0)

Measured: growth inhibition

S=C1NC2(CCCCC2)NC12CCCCC2
inactive: [1]; at 1.2 µM -1% | [1]; at 3.7 µM -5% | [1]; at 11.0 µM -3% | [1]; at 33.0 µM 2% | [1]; at 100.0 µM -1% | [2]; at 1.2 µM -2% | [2]; at 3.7 µM -3% | [2]; at 11.0 µM 3% | [2]; at 33.0 µM 8% | [2]; at 100.0 µM 13% | [3]; at 1.2 µM -2% | [3]; at 3.7 µM 0% | [3]; at 11.0 µM 2% | [3]; at 33.0 µM 8% | [3]; at 100.0 µM 7% | [4]; at 1.2 µM -2% | [4]; at 3.7 µM -8% | [4]; at 11.0 µM 5% | [4]; at 33.0 µM 17% | [4]; at 100.0 µM 10% | [5]; at 1.2 µM 0% | [5]; at 3.7 µM 9% | [5]; [17] 11% | [5]; at 11.0 µM 19% | [5]; at 33.0 µM 19% | [5]; [18] 33% | [5]; at 50.0 µM 44.9% | [5]; at 100.0 µM 11% | [6]; at 1.2 µM -12% | [6]; at 3.7 µM -19% | [6]; [17] 3% | [6]; at 11.0 µM -18% | [6]; at 33.0 µM -1% | [6]; [18] 23% | [6]; at 50.0 µM 4.85% | [6]; at 100.0 µM 2% | [7]; at 1.2 µM -2% | [7]; at 3.7 µM -7% | [7]; at 11.0 µM -1% | [7]; at 33.0 µM 0% | [7]; at 100.0 µM 3% | [8]; [17] 30% | [8]; [18] 69% | [8]; at 50.0 µM 13.8% | [9]; at 1.2 µM -7% | [9]; at 3.7 µM -3% | [9]; at 11.0 µM -2% | [9]; at 33.0 µM 6% | [9]; at 100.0 µM 9% | [10]; [17] -30% | [10]; [18] 2% | [10]; at 50.0 µM -2% | [11]; at 1.2 µM -2% | [11]; at 3.7 µM -2% | [11]; at 11.0 µM 3% | [11]; at 33.0 µM 14% | [11]; at 100.0 µM 16% | [12]; at 1.2 µM -6% | [12]; at 3.7 µM -5% | [12]; at 11.0 µM 0% | [12]; at 33.0 µM 1% | [12]; at 100.0 µM -2% | [13]; at 1.2 µM -1% | [13]; at 3.7 µM -3% | [13]; at 11.0 µM 2% | [13]; at 33.0 µM 8% | [13]; at 100.0 µM 12% | [14]; [17] -9% | [14]; [18] 49% | [14]; at 50.0 µM 27.3% | [15]; at 1.2 µM -3% | [15]; at 3.7 µM -1% | [15]; at 11.0 µM 15% | [15]; at 33.0 µM 24% | [15]; at 100.0 µM 7%

O=C(O)CCCOc1cc(Cl)c(Cl)cc1Cl
active: [1]; at 100.0 µM 75% | [2]; at 100.0 µM 71% | [3]; at 100.0 µM 70% | [4]; at 100.0 µM 80% | [5]; [18] 98% | [5]; at 50.0 µM 82% | [5]; at 100.0 µM 78% | [6]; [18] 98% | [6]; at 50.0 µM 74.8% | [6]; at 100.0 µM 90% | [7]; at 100.0 µM 81% | [8]; at 50.0 µM 77.2% | [10]; at 50.0 µM 75.5% | [16]; at 50.0 µM 83.4% | [16]; at 100.0 µM 78% | [11]; at 100.0 µM 80% | [12]; at 100.0 µM 80% | [13]; at 100.0 µM 76% | [14]; [18] 99% | [14]; at 50.0 µM 78.7% | [15]; at 100.0 µM 77%
inactive: [1]; at 1.2 µM -13% | [1]; at 3.7 µM -4% | [1]; at 11.0 µM 1% | [1]; at 33.0 µM 45% | [2]; at 1.2 µM -1% | [2]; at 3.7 µM -9% | [2]; at 11.0 µM 2% | [2]; at 33.0 µM 22% | [3]; at 1.2 µM -10% | [3]; at 3.7 µM -6% | [3]; at 11.0 µM 13% | [3]; at 33.0 µM 43% | [4]; at 1.2 µM -17% | [4]; at 3.7 µM -32% | [4]; at 11.0 µM -13% | [4]; at 33.0 µM 35% | [5]; at 1.2 µM -10% | [5]; at 3.7 µM -17% | [5]; [17] 40% | [5]; at 11.0 µM -5% | [5]; at 33.0 µM 42% | [6]; at 1.2 µM -24% | [6]; at 3.7 µM -13% | [6]; [17] 52% | [6]; at 11.0 µM 4% | [6]; at 33.0 µM 34% | [7]; at 1.2 µM -13% | [7]; at 3.7 µM -4% | [7]; at 11.0 µM -4% | [7]; at 33.0 µM 17% | [8]; [17] -17% | [8]; [18] 18% | [9]; at 1.2 µM 0% | [9]; at 3.7 µM -15% | [9]; at 11.0 µM -11% | [9]; at 33.0 µM 4% | [9]; at 100.0 µM 60% | [10]; [17] 10% | [10]; [18] 47% | [16]; at 1.2 µM -6% | [16]; at 3.7 µM -3% | [16]; [17] 28% | [16]; at 11.0 µM -2% | [16]; at 33.0 µM 43% | [16]; [18] 52% | [11]; at 1.2 µM -6% | [11]; at 3.7 µM -11% | [11]; at 11.0 µM -4% | [11]; at 33.0 µM 30% | [12]; at 1.2 µM -20% | [12]; at 3.7 µM -27% | [12]; at 11.0 µM 2% | [12]; at 33.0 µM 40% | [13]; at 1.2 µM -13% | [13]; at 3.7 µM -18% | [13]; at 11.0 µM 2% | [13]; at 33.0 µM 43% | [14]; [17] 42% | [15]; at 1.2 µM -33% | [15]; at 3.7 µM -21% | [15]; at 11.0 µM -7% | [15]; at 33.0 µM 41%

CC(Cc1ccccc1)N(C)Cc1nc(C2CCC([N+](=O)[O-])O2)no1 (stereo not drawn)
inactive: [1]; at 1.2 µM 6% | [1]; at 3.7 µM 14% | [1]; at 11.0 µM 22% | [1]; at 33.0 µM 53% | [2]; at 1.2 µM -1% | [2]; at 3.7 µM 0% | [2]; at 11.0 µM 2% | [2]; at 33.0 µM 3% | [2]; at 100.0 µM 8% | [3]; at 1.2 µM 5% | [3]; at 3.7 µM 14% | [3]; at 11.0 µM 27% | [3]; at 33.0 µM 44% | [3]; at 100.0 µM 42% | [4]; at 1.2 µM 1% | [4]; at 3.7 µM -1% | [4]; at 11.0 µM 13% | [4]; at 33.0 µM 25% | [4]; at 100.0 µM 49% | [5]; at 1.2 µM 4% | [5]; at 3.7 µM 10% | [5]; [17] 17% | [5]; at 11.0 µM 10% | [5]; at 33.0 µM 46% | [6]; at 1.2 µM 4% | [6]; at 3.7 µM 2% | [6]; [17] 18% | [6]; at 11.0 µM 4% | [6]; at 33.0 µM 17% | [6]; at 50.0 µM 66% | [6]; at 100.0 µM 33% | [7]; at 1.2 µM 5% | [7]; at 3.7 µM 14% | [7]; at 11.0 µM 45% | [8]; [17] 35% | [9]; at 1.2 µM -1% | [9]; at 3.7 µM 1% | [9]; at 11.0 µM 8% | [9]; at 33.0 µM 48% | [10]; [17] 5% | [16]; at 1.2 µM 0% | [16]; at 3.7 µM 9% | [16]; [17] -16% | [16]; at 11.0 µM 20% | [16]; at 33.0 µM 54%
active: [1]; at 100.0 µM 84% | [5]; [18] 95% | [5]; at 50.0 µM 84.7% | [5]; at 100.0 µM 81% | [6]; [18] 98% | [7]; at 33.0 µM 70% | [7]; at 100.0 µM 93% | [8]; [18] 99% | [8]; at 50.0 µM 85.3% | [9]; at 100.0 µM 93% | [10]; [18] 94% | [10]; at 50.0 µM 88% | [16]; [18] 100% | [16]; at 50.0 µM 90% | [16]; at 100.0 µM 79%
